Our source for the Potency values is PubChem BioAssay (NCATS).

Records with an inconclusive call do not appear. Entries that show only a call come without a potency. Values without a mark were called inactive. Activity calls are given as the source filed them. Unless noted, calls come from the whole dose curve; as a rule, active = well fitted curve in the direction sought with a large enough effect; inconclusive = small, poorly fitted or top-dose-only effect, or another doubt; inactive = no such curve, though single readings can be large; an effect the other way counts as inactive or inconclusive.

The target in one assay is Furin (Homo sapiens) (UniProt P09958). The experiment in a line: Furin counterscreen qHTS for Zika virus inhibitors (AID 1347149).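 Note: purified recombinant full-length human furin enzyme at 5 nM; fluorescence gain from furin cutting a BOC-RVRR-AMC peptide substrate over 15 min; top concentration of the series differs between compounds; nearly all actives have a fitted effect of over 70% in size.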 The gist of the method: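 Counterscreen measures cleavage of 2 microM BOC-RVRR-AMC, below its ~15 microM Km, by 5 nM full-length human furin at pH 7.0 after a 15-min compound preincubation. Inhibition derives from the 15-min fluorescence increase at 37C.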
Furin (Homo sapiens), sequence (P09958 whole entry, looked up): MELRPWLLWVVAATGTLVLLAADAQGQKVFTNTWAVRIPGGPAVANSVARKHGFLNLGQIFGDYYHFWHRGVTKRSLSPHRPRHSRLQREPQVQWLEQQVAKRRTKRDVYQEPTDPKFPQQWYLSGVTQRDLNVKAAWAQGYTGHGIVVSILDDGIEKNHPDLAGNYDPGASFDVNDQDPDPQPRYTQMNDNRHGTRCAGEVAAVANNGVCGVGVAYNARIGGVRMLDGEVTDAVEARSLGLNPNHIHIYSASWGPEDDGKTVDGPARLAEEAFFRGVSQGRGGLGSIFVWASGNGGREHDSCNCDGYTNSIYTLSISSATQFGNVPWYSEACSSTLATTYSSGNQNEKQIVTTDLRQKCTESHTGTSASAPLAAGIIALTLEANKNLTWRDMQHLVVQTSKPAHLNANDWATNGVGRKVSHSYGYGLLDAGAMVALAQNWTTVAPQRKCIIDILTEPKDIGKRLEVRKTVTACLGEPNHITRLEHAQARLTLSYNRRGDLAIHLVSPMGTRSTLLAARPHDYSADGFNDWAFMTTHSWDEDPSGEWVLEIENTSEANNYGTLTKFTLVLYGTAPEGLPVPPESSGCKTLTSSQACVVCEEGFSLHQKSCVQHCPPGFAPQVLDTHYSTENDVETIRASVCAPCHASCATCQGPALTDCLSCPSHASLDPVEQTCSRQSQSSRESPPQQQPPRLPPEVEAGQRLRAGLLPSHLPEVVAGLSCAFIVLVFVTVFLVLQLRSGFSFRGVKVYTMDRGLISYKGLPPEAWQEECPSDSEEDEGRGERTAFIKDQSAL

A short description of assay [1]: qHTS for Inhibitors of Plasmodium falciparum (CP250) proliferation (AID 504320). In short, it runs like this:
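Parasite growth measured as SYBR Green DNA fluorescence (ex 485, em 535 nm) after overnight lysis following 72 h culture at 37 °C, 0.3% parasitemia, 2.5% hematocrit. Values normalized against DMSO and 0.29 uM artemisinin controls, with plate-stack correction.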
A general note: Quantitative high-throughput screening tests each substance at several concentrations.

Assay [2] has as its target Atrial natriuretic peptide receptor 1 (Homo sapiens) (UniProt P16066). The experiment in a line: Natriuretic polypeptide receptor (hNpr1) antagonism - Pilot CMLD screen (AID 1347052; calls by dose curve;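 note: HEK293 cells with hNpr1 stimulated by hNppA peptide at 0.1 nM; cGMP level read as GloSensor luciferase luminescence after agonist stimulation; series mostly up to about 9.2 µM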).

Atrial natriuretic peptide receptor 1 (Homo sapiens), sequence (P16066 whole entry, looked up): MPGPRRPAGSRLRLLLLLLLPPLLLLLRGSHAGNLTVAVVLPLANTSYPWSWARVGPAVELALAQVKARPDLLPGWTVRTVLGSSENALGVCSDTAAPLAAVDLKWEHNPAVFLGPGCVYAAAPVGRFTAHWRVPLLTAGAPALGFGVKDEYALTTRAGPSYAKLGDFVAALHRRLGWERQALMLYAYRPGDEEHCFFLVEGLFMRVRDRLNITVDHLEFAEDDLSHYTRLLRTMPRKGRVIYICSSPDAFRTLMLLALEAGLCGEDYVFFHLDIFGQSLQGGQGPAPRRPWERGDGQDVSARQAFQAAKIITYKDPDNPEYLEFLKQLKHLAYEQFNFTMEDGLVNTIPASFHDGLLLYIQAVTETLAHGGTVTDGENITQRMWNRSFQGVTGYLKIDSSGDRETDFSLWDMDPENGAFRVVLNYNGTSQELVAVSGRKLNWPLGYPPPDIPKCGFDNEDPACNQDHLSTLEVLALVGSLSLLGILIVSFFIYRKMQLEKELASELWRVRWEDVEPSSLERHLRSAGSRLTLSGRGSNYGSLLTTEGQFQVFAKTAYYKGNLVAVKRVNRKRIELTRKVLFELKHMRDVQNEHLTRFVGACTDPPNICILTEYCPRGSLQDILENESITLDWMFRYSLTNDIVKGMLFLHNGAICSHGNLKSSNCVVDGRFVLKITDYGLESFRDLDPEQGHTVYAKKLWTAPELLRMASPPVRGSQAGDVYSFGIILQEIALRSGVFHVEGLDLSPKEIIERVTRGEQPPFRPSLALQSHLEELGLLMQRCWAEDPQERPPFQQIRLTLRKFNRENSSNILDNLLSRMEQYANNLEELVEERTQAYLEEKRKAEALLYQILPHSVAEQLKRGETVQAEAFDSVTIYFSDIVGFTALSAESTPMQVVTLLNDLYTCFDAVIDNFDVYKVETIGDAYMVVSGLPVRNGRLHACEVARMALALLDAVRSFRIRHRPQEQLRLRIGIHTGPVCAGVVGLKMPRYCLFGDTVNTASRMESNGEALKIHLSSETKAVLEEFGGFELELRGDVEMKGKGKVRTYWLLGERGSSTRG

For the molecule `O=C(CSc1ncccc1C(=O)Oc1ccccc1Cl)Nc1ccc(C(F)(F)F)cc1Cl`, the Potency entry in the assay with Furin (Homo sapiens) was “inactive”.
For `C[C@H]1CC[C@H]2C(=O)N(Cc3ccc(Cl)cc3)C[C@H](O)CN2[C@H]1c1ccc(Br)cc1`, the Potency result in assay [1] and in assay [2] was “inactive” throughout.
